Reference: publication PMC9911399, “Two distinct binding modes provide the RNA-binding protein RbFox with extraordinary sequence specificity”
Numbering of substitutions follows the chain as printed; changes in the protein carry UniProt numbers. Over roughly 16,000 sequences, “ka relative to ugcaugu” has its median near 0.0091; the highest 2% begin near 0.032. The full list was thinned out, with the highest values kept by preference.

B1: CGCGGAU (DNA:RNA)
RNA: GGGAGACCGGAAUUCAGAUUGUCCCGCGGAUUUAAAUCCCGUCGUAGCCACCA
DNA 1: CAATCTGAATTCCGGTCTCCC
DNA 2: TGGTGGCTACGACGGGATT
B2: GCGGAUU (DNA:RNA)
RNA: B1 RNA with C25G, G26C, C27G, G29A, A30U
DNA 1: CAATCTGAATTCCGGTCTCCC
DNA 2: TGGTGGCTACGACGGGATT
B3: GCGGUUG (DNA:RNA)
RNA: B1 RNA with C25G, G26C, C27G, G29U, A30U, U31G
DNA 1: CAATCTGAATTCCGGTCTCCC
DNA 2: TGGTGGCTACGACGGGATT
B4: AUUGUUU (DNA:RNA)
RNA: B1 RNA with C25A, G26U, C27U, G29U, A30U
DNA 1: CAATCTGAATTCCGGTCTCCC
DNA 2: TGGTGGCTACGACGGGATT
B5: GUUCAGC (DNA:RNA)
RNA: GGGAGACCGGAAUUCAGAUUGUCCGUUCAGCUUAAAUCCCGUCGUAGCCACCA
DNA 1: CAATCTGAATTCCGGTCTCCC
DNA 2: TGGTGGCTACGACGGGATT
B6: AAUAUGG (DNA:RNA)
RNA: B5 RNA with G25A, U26A, C28A, A29U, C31G
DNA 1: CAATCTGAATTCCGGTCTCCC
DNA 2: TGGTGGCTACGACGGGATT
B7: CGCGAUU (DNA:RNA)
RNA: B1 RNA with G29A, A30U
DNA 1: CAATCTGAATTCCGGTCTCCC
DNA 2: TGGTGGCTACGACGGGATT
B8: UAUGUGA (DNA:RNA)
RNA: B5 RNA with G25U, U26A, C28G, A29U, C31A
DNA 1: CAATCTGAATTCCGGTCTCCC
DNA 2: TGGTGGCTACGACGGGATT
B9: GUAUUGA (DNA:RNA)
RNA: B5 RNA with U27A, C28U, A29U, C31A
DNA 1: CAATCTGAATTCCGGTCTCCC
DNA 2: TGGTGGCTACGACGGGATT
B10: ACGGAUU (DNA:RNA)
RNA: B1 RNA with C25A, G26C, C27G, G29A, A30U
DNA 1: CAATCTGAATTCCGGTCTCCC
DNA 2: TGGTGGCTACGACGGGATT
B11: GGAUUUU (DNA:RNA)
RNA: B1 RNA with C25G, C27A, G28U, G29U, A30U
DNA 1: CAATCTGAATTCCGGTCTCCC
DNA 2: TGGTGGCTACGACGGGATT
B12: GGGAUUU (DNA:RNA)
RNA: B1 RNA with C25G, C27G, G28A, G29U, A30U
DNA 1: CAATCTGAATTCCGGTCTCCC
DNA 2: TGGTGGCTACGACGGGATT
B13: CGGGCGU (DNA:RNA)
RNA: B1 RNA with C27G, G29C, A30G
DNA 1: CAATCTGAATTCCGGTCTCCC
DNA 2: TGGTGGCTACGACGGGATT
B14: GGGAAAU (DNA:RNA)
RNA: B1 RNA with C25G, C27G, G28A, G29A
DNA 1: CAATCTGAATTCCGGTCTCCC
DNA 2: TGGTGGCTACGACGGGATT
B15: GGGGAAU (DNA:RNA)
RNA: B1 RNA with C25G, C27G, G29A
DNA 1: CAATCTGAATTCCGGTCTCCC
DNA 2: TGGTGGCTACGACGGGATT
B16: GGGCGUU (DNA:RNA)
RNA: B1 RNA with C25G, C27G, G28C, A30U
DNA 1: CAATCTGAATTCCGGTCTCCC
DNA 2: TGGTGGCTACGACGGGATT
B17: GGGGCGU (DNA:RNA)
RNA: B1 RNA with C25G, C27G, G29C, A30G
DNA 1: CAATCTGAATTCCGGTCTCCC
DNA 2: TGGTGGCTACGACGGGATT
B18: CGGGAUU (DNA:RNA)
RNA: B1 RNA with C27G, G29A, A30U
DNA 1: CAATCTGAATTCCGGTCTCCC
DNA 2: TGGTGGCTACGACGGGATT
B19: GUUAAAU (DNA:RNA)
RNA: B5 RNA with C28A, G30A, C31U
DNA 1: CAATCTGAATTCCGGTCTCCC
DNA 2: TGGTGGCTACGACGGGATT
B20: UCCGGCA (DNA:RNA)
RNA: B1 RNA with C25U, G26C, A30C, U31A
DNA 1: CAATCTGAATTCCGGTCTCCC
DNA 2: TGGTGGCTACGACGGGATT
B21: ACUUCCC (DNA:RNA)
RNA: B5 RNA with G25A, U26C, C28U, A29C, G30C
DNA 1: CAATCTGAATTCCGGTCTCCC
DNA 2: TGGTGGCTACGACGGGATT
B22: ACGCCGU (DNA:RNA)
RNA: B5 RNA with G25A, U26C, U27G, A29C, C31U
DNA 1: CAATCTGAATTCCGGTCTCCC
DNA 2: TGGTGGCTACGACGGGATT
B23: UGCCAAA (DNA:RNA)
RNA: B1 RNA with C25U, G28C, G29A, U31A
DNA 1: CAATCTGAATTCCGGTCTCCC
DNA 2: TGGTGGCTACGACGGGATT
B24: GAGCACC (DNA:RNA)
RNA: B5 RNA with U26A, U27G, G30C
DNA 1: CAATCTGAATTCCGGTCTCCC
DNA 2: TGGTGGCTACGACGGGATT
B25: GAGCAUG (DNA:RNA)
RNA: B5 RNA with U26A, U27G, G30U, C31G
DNA 1: CAATCTGAATTCCGGTCTCCC
DNA 2: TGGTGGCTACGACGGGATT
B26: GAGCACG (DNA:RNA)
RNA: B5 RNA with U26A, U27G, G30C, C31G
DNA 1: CAATCTGAATTCCGGTCTCCC
DNA 2: TGGTGGCTACGACGGGATT
B27: GAGCAUC (DNA:RNA)
RNA: B5 RNA with U26A, U27G, G30U
DNA 1: CAATCTGAATTCCGGTCTCCC
DNA 2: TGGTGGCTACGACGGGATT
B28: GAGCAGA (DNA:RNA)
RNA: B5 RNA with U26A, U27G, C31A
DNA 1: CAATCTGAATTCCGGTCTCCC
DNA 2: TGGTGGCTACGACGGGATT
B29: GAGAGCA (DNA:RNA)
RNA: B1 RNA with C25G, G26A, C27G, G28A, A30C, U31A
DNA 1: CAATCTGAATTCCGGTCTCCC
DNA 2: TGGTGGCTACGACGGGATT
B30: UUGCUAA (DNA:RNA)
RNA: B5 RNA with G25U, U27G, A29U, G30A, C31A
DNA 1: CAATCTGAATTCCGGTCTCCC
DNA 2: TGGTGGCTACGACGGGATT
B31: CGACAAG (DNA:RNA)
RNA: B1 RNA with C27A, G28C, G29A, U31G
DNA 1: CAATCTGAATTCCGGTCTCCC
DNA 2: TGGTGGCTACGACGGGATT

What follows are binders tested against T1, RBFOX1 RRM (Homo sapiens, UniProt Q9NWB1 109-208) (assay: EMSA; HiTS-Eq, 1 nM pool, 10 min; buffer printed only for the single-RNA assays: 10 mM Tris pH 7.5, 150 mM NaCl, 3.4 mM EDTA, 0.001% NP-40, 30 C). Conditions: tags: His6 N-terminal (pET28a); label: 5' 32P.
T1 sequence: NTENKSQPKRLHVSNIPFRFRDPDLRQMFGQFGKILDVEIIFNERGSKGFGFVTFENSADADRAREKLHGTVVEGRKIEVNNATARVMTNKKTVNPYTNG
Procedure, shortened: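 These values rest on relative association constants, computed from read-count changes of each RNA species versus the control reaction and normalised to the cognate motif. Reads came from free RNA recovered by 8% native PAGE after purified RbFox RRM (wild type or mutant) at increasing concentrations was equilibrated for 10 min in 50 µL with 1 nM of a 5′-radiolabelled pool with 7 randomized nucleotides and DNA-annealed flanks.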

Row | Binder | binding signal
1 | B1 | 0.0187 KA relative to UGCAUGU
2 | B2 | 0.0163 KA relative to UGCAUGU
3 | B3 | 0.0329 KA relative to UGCAUGU
4 | B4 | 0.0146 KA relative to UGCAUGU
5 | B5 | 0.0147 KA relative to UGCAUGU
6 | B6 | 0.00711 KA relative to UGCAUGU
7 | B7 | 0.0158 KA relative to UGCAUGU
8 | B8 | 0.0133 KA relative to UGCAUGU
9 | B9 | 0.0118 KA relative to UGCAUGU
10 | B10 | 0.00809 KA relative to UGCAUGU
11 | B11 | 0.0184 KA relative to UGCAUGU
12 | B12 | 0.0372 KA relative to UGCAUGU
13 | B13 | 0.029 KA relative to UGCAUGU
14 | B14 | 0.0288 KA relative to UGCAUGU
15 | B15 | 0.0354 KA relative to UGCAUGU
16 | B16 | 0.0253 KA relative to UGCAUGU

Row | Binder | binding signal
17 | B17 | 0.0374 KA relative to UGCAUGU
18 | B18 | 0.03 KA relative to UGCAUGU
19 | B19 | 0.00766 KA relative to UGCAUGU
20 | B20 | 0.0141 KA relative to UGCAUGU
21 | B21 | 0.00296 KA relative to UGCAUGU
22 | B22 | 0.00555 KA relative to UGCAUGU
23 | B23 | 0.0103 KA relative to UGCAUGU
24 | B24 | 0.00895 KA relative to UGCAUGU
25 | B25 | 0.713 KA relative to UGCAUGU
26 | B26 | 0.0394 KA relative to UGCAUGU
27 | B27 | 0.018 KA relative to UGCAUGU
28 | B28 | 0.0147 KA relative to UGCAUGU
29 | B29 | 0.0187 KA relative to UGCAUGU
30 | B30 | 0.00861 KA relative to UGCAUGU
31 | B31 | 0.00637 KA relative to UGCAUGU
